Experimental data reported in PubChem BioAssay.
Active and inactive are the calls of the source.

Columns and labels:
Albumin (Bos taurus) = Albumin (Bos taurus) (UniProt P02769); experiment: bovine serum albumin binders on microarray, profiling panel, artefact control for SMM control protein annotation, biochemical, small-molecule microarray, Alexa647 label, 635/667 nm fluorescence (AID 1118); details: BSA-A647 binding, fluorescence 635 nm, higher = more signal;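 note: score merges 667 nm emission intensity and signal-to-noise per printed compound spot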
Albumin (Bos taurus), sequence (P02769 whole entry, looked up): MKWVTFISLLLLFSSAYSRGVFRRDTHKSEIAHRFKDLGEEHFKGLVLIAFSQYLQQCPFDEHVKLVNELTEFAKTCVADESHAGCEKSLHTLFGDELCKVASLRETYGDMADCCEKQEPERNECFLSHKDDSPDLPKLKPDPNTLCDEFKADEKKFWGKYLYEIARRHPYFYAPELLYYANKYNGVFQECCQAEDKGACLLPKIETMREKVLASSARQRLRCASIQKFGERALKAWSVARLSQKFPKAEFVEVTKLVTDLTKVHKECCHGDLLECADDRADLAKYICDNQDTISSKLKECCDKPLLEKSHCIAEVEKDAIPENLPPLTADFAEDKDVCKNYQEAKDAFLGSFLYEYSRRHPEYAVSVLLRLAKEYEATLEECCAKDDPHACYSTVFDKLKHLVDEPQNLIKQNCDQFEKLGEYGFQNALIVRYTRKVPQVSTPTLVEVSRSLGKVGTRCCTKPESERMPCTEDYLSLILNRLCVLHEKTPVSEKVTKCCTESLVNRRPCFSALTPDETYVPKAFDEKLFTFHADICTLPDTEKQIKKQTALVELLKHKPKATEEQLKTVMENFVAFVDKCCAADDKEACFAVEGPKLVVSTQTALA

[1] = small-molecule microarray binders of probe aXIP, primary screen, biochemical, NeuroSMM set, 635/667 nm fluorescence (AID 1119); details: higher = more signal, called active from +8 up or from −8 down;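 note: probe is the protein aXip251-270 applied at 1 µg/mL to compound-printed slides; binding of probe to printed compounds measured as 667 nm fluorescence plus signal to noise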
[2] = small-molecule binders of probe aNOTCH3, primary screen, biochemical, small-molecule microarray, 635/667 nm fluorescence (AID 1120); details: higher = more signal;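 note: probe is a biotin-tagged antibody raised against NOTCH3 rather than NOTCH3 protein; score merges spot fluorescence near 667 nm with spot signal to noise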
[3] = small-molecule binders of probe aNOTCH2, primary screen, biochemical, small-molecule microarray, 635/667 nm fluorescence (AID 1121); details: higher = more signal;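 note: score merges feature fluorescence read at 667 nm with its signal to noise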
[4] = target: Carbonic anhydrase 2 (Homo sapiens) (UniProt P00918); experiment: CAII small-molecule binders, profiling panel, biochemical, small-molecule microarray, Alexa647-labelled CAII (AID 1122); details: CAII-A647 binding fluorescence, higher = more signal
[5] = COS7 lysate on small-molecule microarray, probe aHis, 635 nm (AID 1123); details: COS7 cell lysate, fluorescence, higher = more signal;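 note: z-score combines 667nm fluorescence intensity with signal-to-noise per printed compound spot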
[6] = compound binding in COS7 lysate, probe aLAP1, primary screen, cell lysate, small-molecule microarray (AID 1124); details: probe aLAP1, fluorescence, higher = more signal;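 note: lysate comes from COS7 cells expressing LAP1 and is applied at 0.3 µg/mL; score merges spot fluorescence near 667 nm with signal-to-noise over triplicate slides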
Sam68 (KHDRBS1) = experiment: Sam68 small-molecule binders, primary screen, biochemical, small-molecule microarray, 635 nm fluorescence (AID 1125); details: small-molecule microarray binding, higher = more signal;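 note: score merges 667 nm channel intensity with signal to noise over triplicate slides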
[7] = system: Chordin-like protein 2 (CHRDL2); experiment: CHRDL2 small-molecule binders, primary screen, biochemical, small-molecule microarray, 635 nm fluorescence (AID 1126); details: small-molecule microarray binding, fluorescence 635 nm; higher = more signal;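 note: printed compound slides probed with Chrdl2 protein at 4 µg/mL for 1 h at 4 C; score merges 667 nm emission intensity with signal to noise over three replicate slides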
[8] = target: Concanavalin-A (Canavalia ensiformis) (UniProt P02866); experiment: ConA small-molecule binders, primary screen, artefact control for SMM control protein annotation, biochemical, small-molecule microarray, Alexa647 label, 635 nm (AID 1127); details: ConA-A647 binding fluorescence, higher = more signal;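 note: z combines 667 nm emission intensity with signal-to-noise across three replicate slides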
Concanavalin-A (Canavalia ensiformis), sequence (P02866 whole entry, looked up): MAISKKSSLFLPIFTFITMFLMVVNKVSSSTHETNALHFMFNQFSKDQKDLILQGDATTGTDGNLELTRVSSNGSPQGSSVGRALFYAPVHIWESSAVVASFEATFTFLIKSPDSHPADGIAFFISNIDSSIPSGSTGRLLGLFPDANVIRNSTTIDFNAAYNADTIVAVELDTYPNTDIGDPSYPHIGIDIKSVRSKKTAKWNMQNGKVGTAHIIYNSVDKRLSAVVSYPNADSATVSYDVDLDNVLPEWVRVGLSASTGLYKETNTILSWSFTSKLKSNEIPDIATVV

[9] = anti-His antibody binders, primary screen, artefact control for SMM control protein annotation, biochemical, small-molecule microarray, 635 nm fluorescence (AID 1128); details: anti-His Alexa647 antibody binding, higher = more signal;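 note: score merges feature fluorescence with signal-to-noise for each printed compound spot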
[10] = system: Human papillomavirus type 1a E7 protein (residues 1-88); experiment: HPV1a E7 small-molecule binders, primary screen, biochemical, small-molecule microarray, residues 1-88, 635 nm (AID 1129); details: small-molecule microarray binding, fluorescence 635 nm; higher = more signal
[11] = target: Focal adhesion kinase 1 (Homo sapiens) (UniProt Q05397); experiment: small-molecule microarray binders of FAK, primary screen, biochemical, 635/667 nm fluorescence, BSA, DTT (AID 1130); details: PTK2 binding, 635 nm fluorescence, higher = more signal;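 note: composite of spot emission at 667 nm and signal to noise over triplicate slides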
Focal adhesion kinase 1 (Homo sapiens), sequence (Q05397 whole entry, looked up): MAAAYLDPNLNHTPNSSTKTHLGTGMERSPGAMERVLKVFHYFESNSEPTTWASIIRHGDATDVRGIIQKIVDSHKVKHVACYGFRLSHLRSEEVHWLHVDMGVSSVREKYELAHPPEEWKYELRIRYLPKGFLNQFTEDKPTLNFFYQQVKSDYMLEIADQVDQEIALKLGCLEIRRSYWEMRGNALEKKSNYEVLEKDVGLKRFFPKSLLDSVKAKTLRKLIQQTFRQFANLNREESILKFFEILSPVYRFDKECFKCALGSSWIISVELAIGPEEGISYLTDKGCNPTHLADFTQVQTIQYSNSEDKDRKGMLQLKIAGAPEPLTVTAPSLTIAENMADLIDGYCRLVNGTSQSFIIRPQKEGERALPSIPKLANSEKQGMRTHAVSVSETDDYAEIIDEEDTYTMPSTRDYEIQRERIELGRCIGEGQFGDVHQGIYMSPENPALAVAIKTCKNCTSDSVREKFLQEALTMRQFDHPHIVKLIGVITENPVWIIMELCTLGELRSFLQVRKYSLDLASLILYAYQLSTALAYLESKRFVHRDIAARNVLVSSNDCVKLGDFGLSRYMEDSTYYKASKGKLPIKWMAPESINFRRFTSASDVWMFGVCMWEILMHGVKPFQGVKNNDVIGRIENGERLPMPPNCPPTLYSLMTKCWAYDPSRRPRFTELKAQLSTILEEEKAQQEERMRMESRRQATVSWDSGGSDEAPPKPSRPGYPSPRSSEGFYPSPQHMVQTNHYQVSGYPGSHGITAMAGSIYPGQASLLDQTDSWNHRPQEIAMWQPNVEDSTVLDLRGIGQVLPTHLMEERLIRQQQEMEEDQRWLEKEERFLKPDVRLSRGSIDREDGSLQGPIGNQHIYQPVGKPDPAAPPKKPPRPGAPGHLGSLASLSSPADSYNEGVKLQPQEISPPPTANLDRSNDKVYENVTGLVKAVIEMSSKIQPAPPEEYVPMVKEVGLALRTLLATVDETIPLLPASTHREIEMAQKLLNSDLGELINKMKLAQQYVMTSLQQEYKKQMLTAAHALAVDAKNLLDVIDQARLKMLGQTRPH

[12] = system: Fibrinogen (Alexa647-labelled); experiment: fibrinogen binders on compound microarrays, profiling panel, artefact control for SMM control-protein annotation, biochemical, small-molecule microarray, 635/667 nm fluorescence (AID 1131); details: fibrinogen-A647 binding fluorescence, higher = more signal;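 note: z-score merges 667 nm fluorescence with per-spot signal-to-noise over triplicate slides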
[13] = target: Follistatin (Homo sapiens) (UniProt P19883); experiment: follistatin binders on small-molecule microarrays, primary screen, biochemical, small-molecule microarray, 635/667 nm fluorescence (AID 1132); details: FST binding, 635 nm fluorescence, higher = more signal
Follistatin (Homo sapiens), sequence (P19883 whole entry, looked up): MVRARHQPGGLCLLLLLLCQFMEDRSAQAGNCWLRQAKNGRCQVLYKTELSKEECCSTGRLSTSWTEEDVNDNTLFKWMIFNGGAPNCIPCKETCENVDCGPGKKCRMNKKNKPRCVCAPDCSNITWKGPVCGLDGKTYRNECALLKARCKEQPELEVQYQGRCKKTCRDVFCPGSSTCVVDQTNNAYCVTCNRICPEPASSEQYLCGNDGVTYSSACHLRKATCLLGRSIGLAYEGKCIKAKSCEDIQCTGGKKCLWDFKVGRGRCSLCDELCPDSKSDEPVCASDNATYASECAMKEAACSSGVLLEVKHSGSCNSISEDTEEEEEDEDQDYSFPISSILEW

[14] = target: Fibroblast growth factor 2 (Homo sapiens) (UniProt P09038); experiment: FGF2 binders on small-molecule microarrays, primary screen, biochemical, small-molecule microarray, 635/667 nm fluorescence (AID 1133); details: small-molecule microarray binding, FGF2, fluorescence 635/667; higher = more signal
Fibroblast growth factor 2 (Homo sapiens), sequence (P09038 whole entry, looked up): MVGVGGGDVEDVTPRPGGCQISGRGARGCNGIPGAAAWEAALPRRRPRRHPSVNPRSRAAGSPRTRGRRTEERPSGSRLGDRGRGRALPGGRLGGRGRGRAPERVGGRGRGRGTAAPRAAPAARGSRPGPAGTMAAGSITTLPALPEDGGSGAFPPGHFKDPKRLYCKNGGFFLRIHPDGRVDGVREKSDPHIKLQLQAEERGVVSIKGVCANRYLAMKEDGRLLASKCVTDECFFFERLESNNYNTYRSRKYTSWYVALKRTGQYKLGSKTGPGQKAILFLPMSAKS

[15] = mitochondrial membrane potential change in A549 cells, profiling panel, cell-based, JC-1 fluorescence, basal, 24 h, 100 nL (AID 1138); details: higher = more signal;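 note: A549 lung adenocarcinoma cells under basal conditions with no added stimulus; test concentration not given here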
Lefty1 = Lefty1 binders on small-molecule microarrays, primary screen, biochemical, small-molecule microarray, 635/667 nm fluorescence (AID 1139); details: small-molecule microarray binding, fluorescence 635/667; higher = more signal
[16] = system: wheat germ agglutinin (Triticum aestivum), Alexa647-labelled; experiment: wheat germ agglutinin binders on compound microarrays, profiling panel, artefact control for SMM control-protein annotation, biochemical, small-molecule microarray, 635/667 nm fluorescence (AID 1140); details: WGA-A647 binding, 635 nm fluorescence, higher = more signal;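 note: score merges 667 nm feature emission with signal to noise over triplicate slides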
[17] = target: Luciferin 4-monooxygenase (Photinus pyralis) (UniProt P08659); experiment: firefly luciferase enzyme inhibitors, primary screen, biochemical, luminescence, purified enzyme, 2006 set (AID 1141); details: SteadyGlo luminescence, 30 min, higher = more signal, called active from +8 up or from −8 down;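 note: cell-free assay with purified firefly luciferase at 100 ng per well in PBS; test concentration not given here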
Luciferin 4-monooxygenase (Photinus pyralis), sequence (P08659 whole entry, looked up): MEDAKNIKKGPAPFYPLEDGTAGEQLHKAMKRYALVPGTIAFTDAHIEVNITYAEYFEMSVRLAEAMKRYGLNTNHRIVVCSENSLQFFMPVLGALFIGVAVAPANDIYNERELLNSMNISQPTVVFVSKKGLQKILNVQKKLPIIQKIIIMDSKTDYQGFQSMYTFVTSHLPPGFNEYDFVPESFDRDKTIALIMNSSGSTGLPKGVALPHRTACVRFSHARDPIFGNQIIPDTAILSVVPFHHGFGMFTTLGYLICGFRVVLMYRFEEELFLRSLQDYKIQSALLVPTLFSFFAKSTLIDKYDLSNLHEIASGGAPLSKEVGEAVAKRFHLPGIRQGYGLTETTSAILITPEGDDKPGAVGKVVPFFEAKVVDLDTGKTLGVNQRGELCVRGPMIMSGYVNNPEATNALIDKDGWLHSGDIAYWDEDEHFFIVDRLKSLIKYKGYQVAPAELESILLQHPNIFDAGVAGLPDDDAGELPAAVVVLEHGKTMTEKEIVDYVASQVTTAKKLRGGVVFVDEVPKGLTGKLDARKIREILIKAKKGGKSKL

Compound	composite z-score (Albumin (Bos taurus))	composite Z-score [1]	composite z-score [2]	composite z-score [3]	composite z-score [4]	composite z-score [5]	composite z-score [6]	composite z-score (Sam68 (KHDRBS1))	composite z-score [7]	composite z-score [8]	composite z-score [9]	composite z-score [10]	composite z-score [11]	composite z-score [12]	composite z-score [13]	composite z-score [14]	z-score [15]	composite z-score (Lefty1)	composite z-score [16]	z-score [17]
CC(C)CNC(=O)[C@@]1(C)c2ccccc2C(=O)N(Cc2ccccc2)[C@H]1c1ccc(CO)cc1	-0.928	3.02 (inactive)	-0.352	-0.133	0.788	1.19	1.16	-0.992	-2.5	-1.44	-0.97	-0.955	-0.846	-1.84	-0.976	-1.27	-0.504	-2.25	-1.4	0.182 (inactive)
CCCCC(=C=CC[C@H](O)c1ccccc1OCCO)C[C@H](O)c1ccccn1	0.0165	-0.452 (inactive)	0.0311	-0.164	0.557	-0.137	0.271	-0.0949	0.547	0.319	0.299	0.0909	-0.255	-0.196	1.29	1.37	0.717	1.15	0.458	-0.109 (inactive)
C=CCN1C(=O)[C@@]2(O[C@@H](CCO)[C@H]([Si](C)(C)c3ccc(OC)cc3)[C@H]2C)c2cc(NC(=O)[C@H](C)O)ccc21	0.489	0.0001 (inactive)	-0.0343	-0.126	0.63	1.68	0.231	1.31	-0.0585	0.584	2.01	1.19	1.38	0.114	0.346	0.0211	2.74	0.582	0.98	-0.676 (inactive)
COCCOC(=O)N1C(=O)[C@@]2(c3cc(C#CCCO)ccc31)[C@H](C(=O)NC[C@H](O)c1ccccc1)[C@H]1C(=O)O[C@H](c3ccccc3)[C@H](c3ccccc3)N1[C@@H]2c1ccccc1OCCO	-0.919	0.427 (inactive)	0.252	0.177	0.0771	1.33	1.32	1.3	0.969	1.09	-0.338	1.23	1.07	0.59	1.28	1.42	0.358	1.35	1.07	-1.02 (inactive)
COC(=O)[C@@]1(Cc2ccccc2)[C@H]2c3cc(C(=O)N4CCCC4)n(CCO)c3C[C@H]2CN1C(=O)c1ccccc1	1.03	1.61 (inactive)	1.37	0.853	0.841	2.35	1.41	1	0.443	0.886	0.931	0.992	0.747	0.488	0.961	0.0586	0.841	-0.493	1.12	0.891 (inactive)
C[C@@H]1ON(c2ccccc2)[C@H](c2ccccc2)[C@H]1C(=O)N1C(=O)OC[C@H]1Cc1ccccc1	0.215	0.477 (inactive)	-0.0057	-0.14	0.303	0.514	-0.0985	0.885	0.447	0.603	0.39	0.569	0.507	-0.178	0.586	0.375	2.24	0.675	0.237	0.549 (inactive)
Cc1ccc(C(C)CC(O)C2C=CC3C(=O)N(Cc4ccccc4)C(=O)C3N2n2cnnc2)o1 (stereo not given)	1.03	0.391 (inactive)	1.3	0.654	0.461	1.7	0.704	1.12	-0.377	1.17	1.54	0.942	-0.103	0.923	0.713	0.0103	-1.49	0.273	0.842	0.785 (inactive)
COc1ccc(CCNC(=O)[C@@H]2c3ccccc3C(=O)N(Cc3ccccc3)[C@H]2c2ccc(CO)cc2)cc1	0.286	-0.149 (inactive)	-0.199	-0.0562	0.735	1.64	1.36	1.34	0.156	0.526	0.597	0.529	-0.0502	-0.279	0.987	0.363	1.77	0.442	0.791	0.582 (inactive)
C=CC[C@@]1(C(=O)NCCN2CCOCC2)N=C(c2ccc(OCCCO)cc2)O[C@@H]1c1ccccc1	0.262	-0.288 (inactive)	0.291	-0.0907	0.673	2.52	0.871	1.12	1.4	0.608	0.432	1.24	0.49	0.755	1.46	1.73	-0.185	1.55	0.978	-0.43 (inactive)
O=c1c2ccc(Br)cc2nc(-c2ccccc2)n1Cc1cccc(O)c1	0.757	0.906 (inactive)	0.103	0.138	0.711	1.46	1.3	0.772	0.182	0.988	0.741	0.988	0.551	0.671	0.346	0.283	0.836	-0.0693	1.05	-0.273 (inactive)
Cc1cc(C)c(C(O)C2C=CC3C(=O)N(c4ccccc4)C(=O)C3N2Nc2ccc([N+](=O)[O-])cc2)c(C)c1 (stereo not given)	1.06	-0.909 (inactive)	0.418	0.149	0.643	2.79	0.893	1.3	-0.224	1.19	0.945	1.22	0.434	1.02	1.08	0.504	-0.712	0.648	0.71	1.12 (inactive)
